# Source: PMC7819943, “Rice protein-binding microarrays: a tool to detect cis-acting elements near promoter regions in rice”
# In all, about 68,000 sequences were measured (“fluorescence intensity (a.u.)”: median about 9,100, highest 2% from about 16,000 on). The sample as a whole holds a higher share of the highest values than the screen did.
# Biological target: OsWRKY34 (Oryza sativa, UniProt Q0JBA9 1-250)
# Assay: protein-binding microarray (RPBM); PBS, 2% BSA, 51.3 ng/ul salmon testes DNA, 50 uM zinc acetate, 200 nM TF, 25 C, 1 h; high values mean tight binding
# Conditions: protein: recombinant; tags: N-terminal polyhistidine and DsRed monomer fusion (pET32a); label: CyDye5-dUTP incorporated in the synthesized complementary strand; 3' TTTTT single-stranded linker to array surface; dsDNA, one strand shown
# Outline: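 Binding signal is reported as fluorescence intensity per feature (arbitrary units) from an Axon 4000B scanner. Incubation used 200 nM of each Ni–NTA-purified, N-terminally polyhistidine- and DsRed-fused transcription factor from E. coli BL21-CodonPlus on a double-stranded custom Agilent array for 1 h at 25 °C, with 50 µM zinc acetate in the buffer, followed by washing.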
# Sequence of OsWRKY34 (Q0JBA9 entry or part of it): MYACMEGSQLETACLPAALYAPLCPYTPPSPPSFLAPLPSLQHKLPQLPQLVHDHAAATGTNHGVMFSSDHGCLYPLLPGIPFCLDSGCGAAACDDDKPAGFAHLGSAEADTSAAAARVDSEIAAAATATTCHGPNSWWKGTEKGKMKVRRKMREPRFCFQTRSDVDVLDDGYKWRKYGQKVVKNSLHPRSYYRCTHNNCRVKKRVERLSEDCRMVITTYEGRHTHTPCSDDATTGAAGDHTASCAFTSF
row,Sequence,binding signal
1,TCTACAAACTTGGTCAAACTTAAAACAGTTTGACTTTGACCGGAGTCACCTAGTGCAG,14600 fluorescence intensity (a.u.)
2,CGTTGAGTTGGTTTAGGGGTGGACTGATTTGCCTTTGCCCCGGAGTCACCTAGTGCAG,12900 fluorescence intensity (a.u.)
3,GATTAGGGTTGTTGCCGGGGTTTGTTTGGTGTTGCGGCGGCGGAGTCACCTAGTGCAG,8510 fluorescence intensity (a.u.)
4,CTTGGTTTCTTGTTGTGCAACTCTCGTCGTCTCGTTCATCCGGAGTCACCTAGTGCAG,11500 fluorescence intensity (a.u.)
5,GCCAAGACGCCCAAAGCACACACTCTCTCTCGCTGTCTTTCGGAGTCACCTAGTGCAG,8490 fluorescence intensity (a.u.)
6,TGGGGCTTCTGGTGTGCTCGGTGGTGTTCGCCGCGGCGGCCGGAGTCACCTAGTGCAG,14200 fluorescence intensity (a.u.)
7,CCGTGGTGGTACGCGCGCGCTGCGTACGTTTTTTTTTCTTCGGAGTCACCTAGTGCAG,9450 fluorescence intensity (a.u.)
8,CCAAAAACCTCTACTCTTCCGCGTCTTGGAAAATTCTTCTCGGAGTCACCTAGTGCAG,9300 fluorescence intensity (a.u.)
9,AATCCATTTCCCATTCGCCATTCCCCATCCTTATCTCTTACGGAGTCACCTAGTGCAG,8660 fluorescence intensity (a.u.)
10,CGTAGAAGATGTTGCTGTTGCCGCCGTTGACGAACTTGGTCGGAGTCACCTAGTGCAG,8810 fluorescence intensity (a.u.)
11,TTTTTGTCTTATTGTTTTGTTTATTTTATTTCAGTTTATTCGGAGTCACCTAGTGCAG,9760 fluorescence intensity (a.u.)
12,TTATATGATGTTGTTGACTTTTTGACAAATGTTTAATCATCGGAGTCACCTAGTGCAG,8810 fluorescence intensity (a.u.)
13,GACTATGCGCGCTATATAAAGGATCACATTATCTCATACTCGGAGTCACCTAGTGCAG,8930 fluorescence intensity (a.u.)
14,GTCAAACATGTGCTAAAAAGTCAACGGTGTCAAACATTTCCGGAGTCACCTAGTGCAG,17400 fluorescence intensity (a.u.)
15,CTCCGTTTTTTAATAGATGACGCCGTTGACTTTTTCTCACCGGAGTCACCTAGTGCAG,27800 fluorescence intensity (a.u.)
16,ATCGGTGGTGGTGGTGGTGGTGGCCATGAGTCTCGTTTGACGGAGTCACCTAGTGCAG,27500 fluorescence intensity (a.u.)
17,AAGCCCAACGTGCTTCATCTCTTCTTCTATCTTATCTTCTCGGAGTCACCTAGTGCAG,8190 fluorescence intensity (a.u.)
18,CTGTCGTGTTTCCTCTGATTAGTTCATACAGCATCTGTTACGGAGTCACCTAGTGCAG,17600 fluorescence intensity (a.u.)
19,ATATATATATATATATATATATATATATATACACACACACCGGAGTCACCTAGTGCAG,22200 fluorescence intensity (a.u.)
20,CCCTTGACAGCACAGAGGCAACAGCAAAACACACTCTCATCGGAGTCACCTAGTGCAG,8580 fluorescence intensity (a.u.)
21,GTTTGTAACGTATTTTAGCTCGCTTTATAACGGGGCAGTTCGGAGTCACCTAGTGCAG,8160 fluorescence intensity (a.u.)
22,GCTGCGCACCTAATGCTACTGTTTTGTTAGTATTTATTTACGGAGTCACCTAGTGCAG,8460 fluorescence intensity (a.u.)

row,Sequence,binding signal
1,TAACGATTTTTTTTTTGGGAGGGTGGGGATTTTTTTTTTCCGGAGTCACCTAGTGCAG,24100 fluorescence intensity (a.u.)
2,TATCTAATAATTGGATGGTTACAACCAAATACTTCTACATCGGAGTCACCTAGTGCAG,9870 fluorescence intensity (a.u.)
3,TAGGGTTTGGATGGATAGGGTATATGAGGGTAATTTAGGCCGGAGTCACCTAGTGCAG,8450 fluorescence intensity (a.u.)
4,TGTACTTCAAAAATTTACTTTACCGTGTGTTTTATTTTTTCGGAGTCACCTAGTGCAG,9650 fluorescence intensity (a.u.)
5,TAGGTGTGGTGTGTGGAGAAGCGGTGGACCGACCGACGACCGGAGTCACCTAGTGCAG,8450 fluorescence intensity (a.u.)
6,CATGTTAATTTTCTACTACAGCTTAGGTTGATGCTATGTTCGGAGTCACCTAGTGCAG,8270 fluorescence intensity (a.u.)
7,GACAGCGTGAATTCGAGGGATTTCTTGGCTGGTTTGGTTGCGGAGTCACCTAGTGCAG,10100 fluorescence intensity (a.u.)
8,GCCATTTGTACGTTTCTATTTTCTCAGTAATCAGACCATTCGGAGTCACCTAGTGCAG,11600 fluorescence intensity (a.u.)
9,ATTCGATTTTCTTGCACCTAAACACATGCAACCCATCATTCGGAGTCACCTAGTGCAG,10100 fluorescence intensity (a.u.)
10,GTATTTTAAGCATATTTTTTCGTTTTTTATATTTGTAAAACGGAGTCACCTAGTGCAG,11000 fluorescence intensity (a.u.)
11,GCAGCCCTCAATTTCTATGGCGATCGCCTCTGCTTCGTCGCGGAGTCACCTAGTGCAG,8440 fluorescence intensity (a.u.)
12,GTGCGACGGCGGCGGCGAAGTCAGTCCCCTCCTCGAGGGGCGGAGTCACCTAGTGCAG,27700 fluorescence intensity (a.u.)
13,CCCAACCTCGCCGTCGCCGTCGCCGTCGCCGCCGTCTCCGCGGAGTCACCTAGTGCAG,10000 fluorescence intensity (a.u.)
14,TTGCAAAATTTAAAATTATGTTGTCATTGTAATATATTTTCGGAGTCACCTAGTGCAG,8440 fluorescence intensity (a.u.)
15,ACTGTAGCCCATTTTTGATATGGCCAAGGCCCACATAGCACGGAGTCACCTAGTGCAG,8260 fluorescence intensity (a.u.)
16,ACCAACCAACCACTGCTCTCGCCGCGCCGTCCTCTTCATCCGGAGTCACCTAGTGCAG,18200 fluorescence intensity (a.u.)
17,ATTTTTTCACGTTCGGACCTATGGTTTTTTTGCCACTTTGCGGAGTCACCTAGTGCAG,8520 fluorescence intensity (a.u.)
18,ACTTCTACCTTTCGTTTTTCCACGCGCATATGCTTTTTGACGGAGTCACCTAGTGCAG,20300 fluorescence intensity (a.u.)
19,TGTTTTCTGTTCTTTGTTGACTTTAAGTCGCTAAATTTTGCGGAGTCACCTAGTGCAG,11500 fluorescence intensity (a.u.)
20,ATCTTTCTTATGCTGGCCATGATCTATGTTGCTGTTTTTGCGGAGTCACCTAGTGCAG,17700 fluorescence intensity (a.u.)
21,AGATGTTTTGACTTTAGTCAAAGTCAAACTGCTTTAAGTTCGGAGTCACCTAGTGCAG,11800 fluorescence intensity (a.u.)
22,TGTGGATGAGTGTGTGTGTGTGGAGATCAGTGGGAGACCACGGAGTCACCTAGTGCAG,8170 fluorescence intensity (a.u.)

row,Sequence,binding signal
1,TAAGTTGTTTGACTTTTTTTCTAGTCAAACTTGTCTGAGTCGGAGTCACCTAGTGCAG,17000 fluorescence intensity (a.u.)
2,CATGTGTGGTGAGCATATTTGTTTGTACTGTTGTATTTTACGGAGTCACCTAGTGCAG,9560 fluorescence intensity (a.u.)
3,ACCGGCTCTCTAATCCTTAAATTCTGGCTTTGCTGCTAGTCGGAGTCACCTAGTGCAG,9240 fluorescence intensity (a.u.)
4,GCTTTTGGCTGTGGTGGGTGCTTGTGGGTGGAGAGAGAGACGGAGTCACCTAGTGCAG,19300 fluorescence intensity (a.u.)
5,TTAGGTCGGGTTTTTCCCGTTTCTCGTTTCTATGGCGATGCGGAGTCACCTAGTGCAG,8750 fluorescence intensity (a.u.)
6,CGTGGTAATTTTTATTGGTAAGTGGTGGTGAAGTGGGTGACGGAGTCACCTAGTGCAG,8300 fluorescence intensity (a.u.)
7,TGTGGGACGATGGGGAGGTGTGGGGACGCACGCGGGGCGACGGAGTCACCTAGTGCAG,10200 fluorescence intensity (a.u.)
8,TTTTCGCATGTTTCTTTTCTTTTTTTTTCTTTTCTTTTCCCGGAGTCACCTAGTGCAG,16600 fluorescence intensity (a.u.)
9,AAGAGACTTCTATATCTCTATATCCTTCTTATTTGCGTCCCGGAGTCACCTAGTGCAG,8080 fluorescence intensity (a.u.)
10,TTGACACCGTTAACTTTTTAGCATATGTTTGACCGTTCATCGGAGTCACCTAGTGCAG,9610 fluorescence intensity (a.u.)
11,ATATACATAAGCTTCTCGTGCACACACAAACTAACATAAACGGAGTCACCTAGTGCAG,8610 fluorescence intensity (a.u.)
12,AAAGGAATGGCCCAAATAAACAAGTTTTTTCCTAAAATAACGGAGTCACCTAGTGCAG,63000 fluorescence intensity (a.u.)
13,TCTCAGCAGGGGAGGGGAGGGGAGGGGATCCTGGTGAGGTCGGAGTCACCTAGTGCAG,15700 fluorescence intensity (a.u.)
14,ATCCGTTTTATATTATAAATCATTTGACTTTTTCTATTAGCGGAGTCACCTAGTGCAG,8510 fluorescence intensity (a.u.)
15,ACTTCTTCTACGTGATTTCCTGATTCGCCTCATCCGCTTCCGGAGTCACCTAGTGCAG,9060 fluorescence intensity (a.u.)
16,TCTTGGGCTTGGGCCTTTGCTATTGTATTGGGTTGGGCCTCGGAGTCACCTAGTGCAG,8400 fluorescence intensity (a.u.)
17,TCTCTGCTTCTCGTTGTTCTTGGTTGGTTGTTGTTGTAGACGGAGTCACCTAGTGCAG,19400 fluorescence intensity (a.u.)
18,CCCCTGTTTCTCGGTTCTTTCGCTCGCCTTCTAGGCCCAACGGAGTCACCTAGTGCAG,11400 fluorescence intensity (a.u.)
19,CGTATGCTCCTTAGGTGATACTATGTCCCTATTTGCTTCACGGAGTCACCTAGTGCAG,8180 fluorescence intensity (a.u.)
20,TTTTTCCGTGTGTGTCGTTTCGTTCTTGTTTGTTCGGGTCCGGAGTCACCTAGTGCAG,12400 fluorescence intensity (a.u.)
21,GCGGCGCGGCGGGGAGGAGGGAGGGGTGGCGTTGAGGTGGCGGAGTCACCTAGTGCAG,19300 fluorescence intensity (a.u.)
22,TTTTTTTATTCGTGTCTGAAAATCATTTCCGATATCCGGTCGGAGTCACCTAGTGCAG,8470 fluorescence intensity (a.u.)

row,Sequence,binding signal
1,GTGCTAAAAAGTCAACGGTGTCAAATATTTAGAAATGAAGCGGAGTCACCTAGTGCAG,21200 fluorescence intensity (a.u.)
2,ATTGTGGACTGTTTGACCTCCAGTTTGGACTGTAGGAATTCGGAGTCACCTAGTGCAG,8060 fluorescence intensity (a.u.)
3,TTTAGCACGTATTTGACCGTTCGTCTTATTCAAAAACTTTCGGAGTCACCTAGTGCAG,8790 fluorescence intensity (a.u.)
4,ACCACTTAATCTTTATCTTTGTTAGATTCATTACTACTATCGGAGTCACCTAGTGCAG,8310 fluorescence intensity (a.u.)
5,CCCATGTTTTTTTTTCATATTTTGCAATCTTCGGTTTAAACGGAGTCACCTAGTGCAG,8520 fluorescence intensity (a.u.)
6,CAACCTCACCTACTTCCACTTCCTCGACACCAACGGCGTCCGGAGTCACCTAGTGCAG,9590 fluorescence intensity (a.u.)
7,CCATCCCGCCGCCACCGCCGCCGCCGCCGCCTCATCCTCCCGGAGTCACCTAGTGCAG,9300 fluorescence intensity (a.u.)
8,GCTGTTATTGGTTGCTCCTCGCGGTCTCCTTTTTTGGTGACGGAGTCACCTAGTGCAG,10800 fluorescence intensity (a.u.)
9,ATATCTGTTTTTACGGTTCGAGGACGTTTTTATATCCGATCGGAGTCACCTAGTGCAG,8940 fluorescence intensity (a.u.)
10,CTACACACAAACTTCCAACTTTTCTGTCACATCGTTCCAACGGAGTCACCTAGTGCAG,11900 fluorescence intensity (a.u.)
11,CCGCCGCCCACCTCATGCCTTGCGCGGTGCCCGTGAGAGACGGAGTCACCTAGTGCAG,8250 fluorescence intensity (a.u.)
12,TCTCCTCTCTCTCTCTTCTTCCCGGGGAGGCGGGGAGCGGCGGAGTCACCTAGTGCAG,11700 fluorescence intensity (a.u.)
13,GACAACCTGGAGCCCGACGACGACGAGGGGATGGGGAGGGCGGAGTCACCTAGTGCAG,8810 fluorescence intensity (a.u.)
14,AGTACTCCCTCCGTTTCTAAATATTTGACACCGTTGACTTCGGAGTCACCTAGTGCAG,12700 fluorescence intensity (a.u.)
15,TTCATTTTCAATTCCCGTCCTCATTCTTCTTATGATATTTCGGAGTCACCTAGTGCAG,8930 fluorescence intensity (a.u.)
16,TCTCAATTGCACCTCATTTAATCCTCATTTTTCATCTTTTCGGAGTCACCTAGTGCAG,11800 fluorescence intensity (a.u.)
17,GGCTGCCTGTGCATGGGAGGCGATGTGAGGGTGGGCAGGGCGGAGTCACCTAGTGCAG,9440 fluorescence intensity (a.u.)
18,CAGGGCCATGTTCGCTGATACATTGTGTTGGATTGCACTGCGGAGTCACCTAGTGCAG,8030 fluorescence intensity (a.u.)
19,CCGAATCCGGCCACCCCGCCGCCTCCACGCGCATCACCGCCGGAGTCACCTAGTGCAG,11100 fluorescence intensity (a.u.)
20,TTTTTTGTCGGACTTTTTTCTTCATTTTTTACCTCTTTTGCGGAGTCACCTAGTGCAG,16900 fluorescence intensity (a.u.)
